Shown are actives, neighbours in structure and some others; about 7.3% of the full set was active somewhere.
RORgamma inh: ROR gamma (mouse) transcription inhibition | 310,000 tested, 5.4% active | Drosophila S2 Gal4-RORgamma UAS-luciferase reporter, 20 h | P51450 | Potency, µM (highest dose often 53.6 µM), most hits filed as inhibitors | AID 2551; further: nearly all actives have a fitted effect of over 60% in size
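Stable Schneider cell line, Gal4 DNA-binding domain fused to ROR gamma, UAS-luciferase. Cmpd 1 hr RT → CuSO4 700 uM final → 20 hr RT → luciferase reagent 10 min → luminescence.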
VP16 counter: Gal4-VP16 reporter inhibition counter-screen; Drosophila S2 Gal4-VP16 UAS-luciferase, luminescence, 20 h; 310,000 tested, 3.5% active; Potency, µM (doses to about 53.6 µM), hits mostly inhibitors;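 further: Gal4-VP16 expression switched on by copper sulfate through the metallothionein promoter; nearly all actives have a fitted effect of over 50% in size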
Tau FP inhib: inhibitors of human tau fibril formation; P10636; K18 P301L tau heparin fibrillization, Alexa594 FP, 6 h; Potency, µM (top dose mostly 57.7 µM), hits mostly inhibitors; 280,000 tested, 0.39% active; further: nearly all actives have a fitted effect of over 55% in size
Target sequence (P10636 561-689 P618L limits assumed): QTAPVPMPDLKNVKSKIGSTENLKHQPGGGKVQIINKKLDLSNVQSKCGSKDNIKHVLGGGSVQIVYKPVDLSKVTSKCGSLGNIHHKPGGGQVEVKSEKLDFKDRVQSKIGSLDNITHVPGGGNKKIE
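Read-out: fluorescence polarization of Alexa 594-labeled tau (0.24 uM), 555 nm excitation, 632 nm emission. Mixtures held 15 uM unlabeled K18 P301L, compound and 20 uM heparin, pH 7 acetate buffer, incubated 6 hr at 37 C.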
Tau fluor cs: counter-screen for tau fibril formation inhibitors | tau K18 P301L Alexa594 fluorescence, heparin fibrillization | Potency, µM (titrated, usually from 57.7 µM) | 280,000 tested, 0.93% active | AID 1463; further: nearly all actives have a fitted effect of over 55% in size
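Human K18 P301L tau (15 uM unlabeled plus 0.24 uM Alexa 594-labeled, final) in 100 mM sodium acetate pH 7 was mixed with compound and 20 uM heparin and incubated 6 hr at 37 C.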
Tau fibril ThT: blocks human tau fibril formation measured by thioflavin T | recombinant tau K18 P301L (four-repeat tau fragment), heparin-induced fibrillization, ThT fluorescence | AID 1460 | Potency, µM (series often up to 57.4 µM), hits mostly inhibitors | 270,000 tested, 2.1% active; further: nearly all actives have a fitted effect of over 55% in size
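Aggregation was driven by heparin (20 uM final) acting on recombinant tau […] bearing P301L in 100 mM sodium acetate pH 7; fibrils were detected with Thioflavin T.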
Large screens that a line does not name were inactive; [ ] = remark or other dose. The call rests on the fitted dose curve; in most records, active means well fitted curve in the direction sought with a large enough effect; inconclusive means small, poorly fitted or top-dose-only effect, or another doubt; inactive means no such curve, though single readings can be large; an effect the other way counts as inactive or inconclusive.

Cc1ccc(Nc2c(-c3ccc(N4CCOCC4)cc3)nc3cccc(C)n23)cc1	Tau fluor cs inconclusive, Tau fibril ThT inconclusive (no result: RORgamma inh, VP16 counter)
C=CCn1c(Cc2ccccc2)n[nH]c1=S	RORgamma inh 7.1µM, VP16 counter inconclusive
COc1cc(NCCCCCCCN)c2ncccc2c1	RORgamma inh 1.6µM, VP16 counter inconclusive
CC1(C)CN(C(Cc2ccccc2)C(N)=O)C1=O (configuration not stated)	none (no result: Tau FP inhib, Tau fluor cs, Tau fibril ThT)
COc1ccccc1N1CCN(c2ncnc3c2nc2n3CCCC2)CC1	none (no result: RORgamma inh, VP16 counter)
COC(=O)CSc1nnc2n(-c3ccc(OC)cc3)c(=O)c3c4c(sc3n12)CCCCC4	none
CNC(=S)N/N=C/c1ccc(-c2cc([N+](=O)[O-])ccc2Cl)o1	RORgamma inh inconclusive, VP16 counter inconclusive
CC1CCN(c2ccc(-c3cccs3)nn2)CC1	RORgamma inh 2µM, VP16 counter 2µM (no result: Tau FP inhib, Tau fluor cs, Tau fibril ThT)
Cc1nnsc1S(=O)c1ccc(Cl)c(Cl)c1 (configuration not stated)	none (no result: Tau FP inhib, Tau fluor cs, Tau fibril ThT)
COc1ccc(NC(=O)c2[nH]nc3c2CSc2ccccc2-3)c(OC)c1	none (no result: RORgamma inh, VP16 counter)
COc1cc(C(=O)NCCCNc2nc3cc(C)cc(C)c3cc2C#N)cc(OC)c1OC	RORgamma inh inconclusive
O=C(NCc1ccccc1Cl)C1CCC(=O)N(CC2CCCCC2)C1 (configuration not stated)	none (no result: Tau FP inhib, Tau fluor cs, Tau fibril ThT)
COc1cc(-c2cc(C(=O)Nc3ccc(S(=O)(=O)Nc4ncccn4)cc3)c3ccccc3n2)cc(OC)c1OC	VP16 counter 11µM
COc1ccc(C(=O)Nc2nnc(S(=O)(=O)N3CCC(C)CC3)s2)cc1OC	Tau fluor cs inconclusive, Tau fibril ThT 12.6µM
CCCCOc1ccc(C2C(=O)N(C3CCCCC3)CC(=O)N2C2CCCCC2)cc1 (configuration not stated)	none (no result: RORgamma inh, VP16 counter)
C[C@@H](O)C(N)C(=O)O (some centres not stated)	none (no result: Tau FP inhib, Tau fluor cs, Tau fibril ThT)
Cc1[nH]c2ccccc2c1C(=O)C(C)OC(=O)c1ccc([N+](=O)[O-])o1 (configuration not stated)	RORgamma inh 14.1µM, Tau fluor cs inconclusive
COc1ccccc1NC(=O)CSc1nnc(NC(=O)Nc2ccc(C)cc2)s1	Tau FP inhib 15.8µM, Tau fluor cs inconclusive (no result: RORgamma inh, VP16 counter)
COC(=O)N/N=C/c1ccc(-c2cc(Cl)cc(Cl)c2)o1	Tau fibril ThT inconclusive
CN(C)c1ccc(/C=C/C(=O)c2ccc3c(c2)OCCO3)cc1[N+](=O)[O-]	RORgamma inh inconclusive, Tau fluor cs inconclusive, Tau fibril ThT 3.5µM
CN(C)c1ccc(NC(=S)N2CCN(c3ncc(C(F)(F)F)cc3Cl)CC2)cc1	RORgamma inh 10µM, VP16 counter inconclusive, Tau FP inhib inconclusive, Tau fibril ThT inconclusive
O=C(CCC(=O)Nc1ccccc1Cl)NNC(=S)Nc1ccccc1C(F)(F)F	RORgamma inh 7.94µM, VP16 counter inconclusive (no result: Tau FP inhib, Tau fluor cs, Tau fibril ThT)
Cn1nnnc1SCCCNCc1ccc(-c2ccc(Br)cc2)o1	none (no result: RORgamma inh, VP16 counter)
CSCC[C@H](NC(=O)[C@H](CC(C)C)NC(=O)[C@@H]1CCCN1C(=O)[C@H](Cc1ccccc1)NC(=O)[C@H](Cc1ccccc1)NC(=O)[C@H](CCC(N)=O)NC(=O)[C@H](CCC(N)=O)NC(=O)[C@@H]1CCCN1C(=O)[C@H](CCCCN)NC(=O)[C@@H]1CCCN1C(=O)[C@@H](N)CCCN=C(N)N)C(N)=O	none (no result: Tau FP inhib, Tau fluor cs, Tau fibril ThT)
COc1cc(-c2nc3nc[nH]n3c2Nc2ccc(C(C)C)cc2)ccc1O	Tau FP inhib inconclusive, Tau fluor cs inconclusive, Tau fibril ThT 25.1µM (no result: RORgamma inh, VP16 counter)
O=C(Nc1nccs1)c1cc(Cl)ccc1[N+](=O)[O-]	RORgamma inh 12.6µM, VP16 counter inconclusive
CCCCNC(=S)N/N=C/c1ccc(C#N)cc1	VP16 counter inconclusive
CN1C(=O)/C(=C/c2ccccc2OCc2ccc(C(=O)O)cc2)NC1=S	none
CSc1nc2c(c(=O)[nH]1)C(c1cccc(F)c1F)CC(=O)N2 (configuration not stated)	none (no result: RORgamma inh, VP16 counter)
COc1ccc(C(=O)N(C)Cc2ccc(C)o2)cc1OC1CCN(C(C)=O)CC1	none (no result: Tau FP inhib, Tau fluor cs, Tau fibril ThT)
CCn1nc([N+](=O)[O-])c(C(C#N)c2nc3ccccc3n2C)c(Cl)c1=O (configuration not stated)	Tau fluor cs inconclusive, Tau fibril ThT 11.2µM
CCOC(=O)c1c(C(C)(C)C)oc2ccc(O)cc12	VP16 counter 15.8µM
Cc1noc(/C=C/c2cccnc2)c1[N+](=O)[O-]	RORgamma inh 10µM, VP16 counter 16µM (no result: Tau FP inhib, Tau fluor cs, Tau fibril ThT)
CCn1c2ccccc2c2cc(NC(=O)CSc3nnc(-c4cccc(OC)c4)n3N)ccc21	RORgamma inh inconclusive, Tau fluor cs 15.8µM[quencher], Tau fibril ThT inconclusive
